Source: paper PMC7819943, “Rice protein-binding microarrays: a tool to detect cis-acting elements near promoter regions in rice”
Whole data set: some 68,000 sequences, median “fluorescence intensity (a.u.)” near 9,100, cut for the highest 2% near 16,000. What follows is part of a selection rich in the highest values, with near analogues and random picks from the rest.

Molecular target: OsWRKY34 (Oryza sativa, UniProt Q0JBA9 1-250)
Test: protein-binding microarray (RPBM); PBS, 2% BSA, 51.3 ng/ul salmon testes DNA, 50 uM zinc acetate, 200 nM TF, 25 C, 1 h; high values mean tight binding
Details: protein: recombinant; tags: N-terminal polyhistidine and DsRed monomer fusion (pET32a); label: CyDye5-dUTP incorporated in the synthesized complementary strand; 3' TTTTT single-stranded linker to array surface; dsDNA, one strand shown
Method in brief: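 The binding signal is fluorescence intensity per feature, in arbitrary units, read on an Axon 4000B scanner. Polyhistidine- and DsRed-tagged transcription factors (N-terminal fusions) from E. coli BL21-CodonPlus were purified on Ni–NTA and applied at 200 nM for 1 h at 25 °C to a double-stranded, BSA-blocked custom Agilent array in buffer with 50 µM zinc acetate.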

OsWRKY34, sequence (Q0JBA9 entry or part of it): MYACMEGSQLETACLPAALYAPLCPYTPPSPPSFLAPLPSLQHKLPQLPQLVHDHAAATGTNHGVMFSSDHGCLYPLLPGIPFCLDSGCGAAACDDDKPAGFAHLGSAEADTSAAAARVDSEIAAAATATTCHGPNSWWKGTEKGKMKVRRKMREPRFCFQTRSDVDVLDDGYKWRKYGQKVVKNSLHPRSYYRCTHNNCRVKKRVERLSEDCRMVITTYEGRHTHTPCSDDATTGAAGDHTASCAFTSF

Sequence | binding signal
TTGCTCGTATTTTCTCCCCAAAGTCATCAACTTTGATGCTCGGAGTCACCTAGTGCAG | 19000 fluorescence intensity (a.u.)
TCACGGCCCCGCCGACCTCACGTCACCTTTTGTTGCGAGTCGGAGTCACCTAGTGCAG | 8110 fluorescence intensity (a.u.)
GAAGCTTCGGGAGTGGTGGTGGGTTGCGGCCGTGCGGCTCCGGAGTCACCTAGTGCAG | 10900 fluorescence intensity (a.u.)
GAGGTTAGCTCGCCTCTGATTGGGTTGGTTGGGTGGTCGGCGGAGTCACCTAGTGCAG | 10100 fluorescence intensity (a.u.)
GGCCTAATTATTGCCTTAATTTTTCTCTTTGGTTTTCTCACGGAGTCACCTAGTGCAG | 9070 fluorescence intensity (a.u.)
ACTCCCTCCATTTTTTTAATTGACGACGCCATTGACTTTTCGGAGTCACCTAGTGCAG | 9350 fluorescence intensity (a.u.)
TCCTCCTTTCTCGCTCTCGCTCTGTCCGATCGGAGCCATGCGGAGTCACCTAGTGCAG | 8490 fluorescence intensity (a.u.)
TTCAAAATGTTTGATACCGTTGACTTTTTAGCACATTTTGCGGAGTCACCTAGTGCAG | 29400 fluorescence intensity (a.u.)
CGTCTCCGCCGCTGCTTGAATCTGCCGCCACCATCACCGCCGGAGTCACCTAGTGCAG | 8910 fluorescence intensity (a.u.)
TACCACCACTGTTCGTTTCGTTTGTTGGGTTTCGGTCATCCGGAGTCACCTAGTGCAG | 8360 fluorescence intensity (a.u.)
GGAGATACGGCGAGGGGAGGGGACGGAGGGGCGGGGTGCGCGGAGTCACCTAGTGCAG | 24700 fluorescence intensity (a.u.)
GATTGGGCGATTTCATCTTCTTCTTGGCCTTGAGGCGGTACGGAGTCACCTAGTGCAG | 10000 fluorescence intensity (a.u.)
CGTTTTATTTTTGGTTGTTTTTCTGTTTGGGTTTTGATTTCGGAGTCACCTAGTGCAG | 11300 fluorescence intensity (a.u.)
GAGGATTGATTTGTTTTTTTTTTTTGGGGTTTTCTCTTCTCGGAGTCACCTAGTGCAG | 16300 fluorescence intensity (a.u.)
ACTCACTGTTGCCTGTTGGTTTGTTGTCAGTAGCGCTAGGCGGAGTCACCTAGTGCAG | 8370 fluorescence intensity (a.u.)
TAATAGATGACGCCGTTGACTTTTTCTCACATGTTTGACCCGGAGTCACCTAGTGCAG | 33000 fluorescence intensity (a.u.)
AACAAAAGCACCCCTGTCCGATCCTATATTTGTTGCAGTTCGGAGTCACCTAGTGCAG | 9240 fluorescence intensity (a.u.)
GCAACGGGGAGGTGGGCGGAGGTGCGGCGCGGCGGCGGGCCGGAGTCACCTAGTGCAG | 10300 fluorescence intensity (a.u.)
CTCCGTCGCCACTCACACCCATGGCCTTGACCGCTACTAGCGGAGTCACCTAGTGCAG | 9550 fluorescence intensity (a.u.)
TTTTTTGGTTGTTGATATGATGTTCTTTTTTCCTCATTCTCGGAGTCACCTAGTGCAG | 8990 fluorescence intensity (a.u.)
CAAAACAGCCGCGTTTTGGCTCACTAGTCACTTGTTTGACCGGAGTCACCTAGTGCAG | 9710 fluorescence intensity (a.u.)
TGTCACATTTTTCGTCGTCTCCATCTTCATCTTCTTGTCGCGGAGTCACCTAGTGCAG | 11200 fluorescence intensity (a.u.)
CTCCCTGAGTCTAGTCCCGATCCCCACCGTTGACCGAAGTCGGAGTCACCTAGTGCAG | 19900 fluorescence intensity (a.u.)

Sequence | binding signal
GGCACCGGCGGAGGGGCGCGGGAGGGGAGGCGGCGGCGAGCGGAGTCACCTAGTGCAG | 15600 fluorescence intensity (a.u.)
GGGTGGGCGTGATGGAGTTGGGTCGGCCGGGGTGTCCGGTCGGAGTCACCTAGTGCAG | 14500 fluorescence intensity (a.u.)
CATATGTTTTGTTTTGCTTTGGGGCTTTTAGTAGTAGTTCCGGAGTCACCTAGTGCAG | 9460 fluorescence intensity (a.u.)
TATTCCCAGCTGGTAACTCTATCCATTGACGGCTGTGTTTCGGAGTCACCTAGTGCAG | 9650 fluorescence intensity (a.u.)
ACTTGGTTCTTGCTCATCATCTTTCGCTTGCTCGTCAGCTCGGAGTCACCTAGTGCAG | 8360 fluorescence intensity (a.u.)
AACTTCTTGCATGTGCCTTTTTTATCATCTGCATATATTTCGGAGTCACCTAGTGCAG | 10300 fluorescence intensity (a.u.)
AATGTGGTGGTGGTGGTGGTGAACGGAGGAGGGAGGGAGCCGGAGTCACCTAGTGCAG | 13000 fluorescence intensity (a.u.)
TTTACATTCATTTCTCTATACGAGCATGGGCCGCACTATACGGAGTCACCTAGTGCAG | 9830 fluorescence intensity (a.u.)
TTTCATTATACATATAGTTTTACATATTTCACAAAATTTTCGGAGTCACCTAGTGCAG | 8770 fluorescence intensity (a.u.)
GGGCATATTTCTCTATTTTTCTATTCCTATGGTTTGAAATCGGAGTCACCTAGTGCAG | 9080 fluorescence intensity (a.u.)
GGGATGGGGAAGGTCAGAGCCAATATGATCTGGTAACTCTCGGAGTCACCTAGTGCAG | 9510 fluorescence intensity (a.u.)
TGTGGCGGGGAGGGAGGGAGGGAGAAGGGGCGGCGTGTTGCGGAGTCACCTAGTGCAG | 16600 fluorescence intensity (a.u.)
TTTTTTTGCTTTTTCACTATTTTTTTATTTTGACGGACGACGGAGTCACCTAGTGCAG | 9300 fluorescence intensity (a.u.)
TCTTTATTTACCTTTTTTTGAGTCGGACTTCTTTTTCTTTCGGAGTCACCTAGTGCAG | 8240 fluorescence intensity (a.u.)
AAATTATAACGAGGGGTGAGGGGCTAAGAACCTATTTTCGCGGAGTCACCTAGTGCAG | 9700 fluorescence intensity (a.u.)
CGGCGGCGGCGACCGCGGGTAGGGTGGGTGGCGCGGGCCGCGGAGTCACCTAGTGCAG | 9330 fluorescence intensity (a.u.)
AACTTTTTCATGTCACTTCACTTTTTTTTGTTAGCAGCCTCGGAGTCACCTAGTGCAG | 11200 fluorescence intensity (a.u.)
GTTGGTTGGTTGGTTGGTTGGCTTCTTCTCGGTTTGTTCGCGGAGTCACCTAGTGCAG | 25000 fluorescence intensity (a.u.)
TTTTCAGTAGATAACATCGTTGACTTTTCAACGAATATTTCGGAGTCACCTAGTGCAG | 14400 fluorescence intensity (a.u.)
ATTTTAATTAATCTCGTGTTGGGTTCTTATATGGTTTTTCCGGAGTCACCTAGTGCAG | 8350 fluorescence intensity (a.u.)
CTTTTTATCTCAAATTTGAAAACTTTCAACTTGGATTTGACGGAGTCACCTAGTGCAG | 8520 fluorescence intensity (a.u.)
ATTCCTTGTTGGTAACTGTACCCAGGGGCGGGTCCAACGTCGGAGTCACCTAGTGCAG | 8270 fluorescence intensity (a.u.)
GTGGGGCCCACCTGTCGGGGCGGTTGATGGGCTCTTCTAGCGGAGTCACCTAGTGCAG | 8370 fluorescence intensity (a.u.)
